PubChem BioAssay (NCI)
About 83,000 compounds went through this panel and 20% of them were active in at least one assay; those are over-represented in the sample as a whole.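 Method: cells in 96-well plates; compound added at one concentration; 48 h incubation; percent growth measured; values under 10 scored active.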 The source made the active and inactive calls.

What follows are compounds tested on HOP-62 NSCLC (assay: NCI-60 one-dose screen, 48 h (100 = growth as untreated, 0 = no growth, -100 = all killed)). Details: 10 µM unless noted.

| Structure (SMILES) | growth |
| --- | --- |
| C/C(=C\c1csc(C)n1)[C@@H]1C[C@@H]2O[C@]2(C)CCC[C@H](C)[C@H](O)[C@@H](C)C(=O)C(C)(C)[C@@H](O)CC(=O)N1 | -69.5% (active) |
| COc1ccc(C2CC(c3cccs3)=NN2c2ccc(S(=O)(=O)NC(=O)Nc3ccc(C)cc3)cc2)cc1 (stereo unspecified) | 76.9% (inactive) |
| CCSc1nnc(NC(=O)COc2ccc(Cl)cc2C)s1 | 100% (inactive) |
| COc1cc(CNC(=O)CSc2nc3ccccc3c(=O)n2Cc2cc(OC)c(OC)c(OC)c2)cc(OC)c1OC | 94% (inactive) |
| COc1ccc(NC(=S)/N=c2\oc3c(OC)cccc3cc2-c2cc3ccccc3[nH]2)cc1 | 37.6% (inactive) |
| COc1ccc(C2=CC(c3ccc(Oc4ccnc5cc(Cl)ccc45)c(OC)c3)c3c(nc(OC)[nH]c3=O)N2)cc1 (stereo unspecified) | 81.8% (inactive) |
| CCN(C(=O)c1cc2ncccc2[nH]1)[C@H]1CCC[C@@H](NCc2cccc(F)c2)C1 | 105% (inactive) |
| COc1ccc(/C=C/C(=O)/C=C/c2cc3ccc(Cl)cc3[nH]c2=O)cc1 | 85.3% (inactive) |
| CCc1c(C(=O)Nc2ccc3ccccc3c2)[nH]c(C)c1C(C)=O | 96.1% (inactive) |
| Cc1cnc(NC(=O)C(Cc2ccccc2)NC(=O)c2ccccc2)s1 (stereo unspecified) | 84.1% (inactive) |
| O=C1Nc2ccc(Br)cc2C1=N/C=c1\[nH]c(=O)/c(=C/c2ccc(Cl)cc2)s1 | 84.1% (inactive) |
| CC/C(=C(\c1ccc(O)cc1)c1ccc(OCCN(C)CCN(C)C(=O)CCC(=O)c2c(C)[nH]c(/C=C3\N=C(c4ccc[nH]4)C=C3OC)c2C)cc1)c1ccccc1 | 91.3% (inactive) |

These compounds were tested on NCI-H460 lung in the same assay as above. Details: 10 µM unless noted.

| Structure (SMILES) | growth |
| --- | --- |
| COc1ccc(S(=O)(=O)N2CCN(c3cc4c(cc3F)c(=O)c(C(=O)O)cn4C3CC3)CC2)c(OC)c1 | 99% (inactive) |
| CCC(C)NCC(=O)O (stereo unspecified) | 108% (inactive) |
| O=C(O)Cc1ccc2c(c1)Cc1cccnc1O2 | 105% (inactive) |
| COc1cc(Cn2c(SCC(=O)Nc3ccc(Cl)cc3)nc3ccccc3c2=O)cc(OC)c1OC | 17.7% (inactive) |
| CC(C)(C)OC(=O)N[C@@H](Cc1ccccc1)C(=O)N(Cc1ccccc1)C1(C(=O)NCc2ccccc2)CCN(Cc2ccccc2)CC1 | 26.6% (inactive) |
| COC(=O)C(CC(=O)c1ccc(-c2ccccc2)cc1)c1ccccc1 (stereo unspecified) | 90% (inactive) |
| C=C1C(=O)O[C@H]2[C@H]1CC/C(Cn1cc(-c3ccccc3C(F)(F)F)nn1)=C\CC[C@@]1(C)O[C@@H]21 | 49.1% (inactive) |
| O=C(O)C(=Cc1c2ccccc2cc2ccccc12)C(=O)O | 112% (inactive) |
| CN(C)c1nc(N)c(N=O)c(N)n1 | 110% (inactive) |
| CCCCCCC[C@@H](O)CC(=O)N[C@H](CCCCN)C(=O)N[C@H](Cc1c[nH]c2ccccc12)C(=O)NC(CCCCN)C(=O)N[C@H](CC(C)C)C(=O)N[C@H](Cc1ccccc1)C(=O)N[C@H](CCCCN)C(=O)N[C@H](CCCCN)C(=O)N[C@H](CC(C)C)C(=O)N1CCCC1C(=O)N[C@H](CCCCN)C(=O)N[C@H](Cc1ccccc1)C(=O)N[C@H](CC(C)C)C(=O)N[C@H](Cc1c[nH]cn1)C(=O)N[C@H](CC(C)C)C(=O)N[C@H](C)C(=O)N[C@H](CCCCN)C(=O)N[C@H](CCCCN)C(=O)N[C@H](Cc1ccccc1)C(=O)O (stereo partly specified) | -25.4% (active) |
| O=S(=O)(NCCCNc1cc(-c2cn(-c3ccccc3)nc2-c2cccc(O)c2)ccn1)c1cccc2ccccc12 | 18% (inactive) |
| O=C(NCCCN1CCN(CCCNC(=O)C2CCCCC2)CC1)C1CCCCC1 | 101% (inactive) |
| CCN(Cc1ccc(CN(CC)C(=O)C(Cl)(Cl)Cl)cc1)C(=O)C(Cl)(Cl)Cl | 86.7% (inactive) |
| CCOC(=O)CC(C#N)(CC(=O)OCC)C(=O)OCC | 115% (inactive) |
| COc1ncc(-c2ccc3ncnc(Nc4cccc(Cl)c4)c3c2)cc1NS(=O)(=O)C1CC1 | 28.3% (inactive) |
| Cc1cc(C)c(S(=O)(=O)N2CCN(c3cc4c(cc3F)c(=O)c(C(=O)O)cn4C3CC3)CC2)c(C)c1 | 39.5% (inactive) |
| COc1ccc(/C=C/C(=O)OCC(=O)NNC(=O)c2ccccc2)cc1OC | 110% (inactive) |
| O=C1c2ccccc2C(=O)c2c1oc1oc3c(c(=O)c21)c(=O)n(-c1ccccc1)c1ccccc31 | 33.6% (inactive) |
| O=C(Nc1ccc(Cl)cc1)c1cc(-c2ccc(F)cc2)c2sc(=O)[nH]c2n1 | 1.4% (active) |
| CC(C)(C)c1ccc(S(=O)(=O)Oc2ccc3c4c(c(=O)oc3c2)CCCCC4)cc1 | 43.2% (inactive) |

| Structure (SMILES) | growth |
| --- | --- |
| CCN(CC)CCSc1c2ccc(Cl)cc2nc2ccc(OC)cc12 | 102% (inactive) |
| Cc1ccc(OCCn2c(C)nn(-c3ccc(Cl)cc3)c2=O)cc1 | 106% (inactive) |
| O=C(CN1CCN(c2cc3c(cc2F)c(=O)c(C(=O)O)cn3C2CC2)CC1)Nc1ccc(C(=O)/C=C/c2ccc(Cl)cc2)cc1 | 112% (inactive) |
| CCC(c1ccc(OC)cc1)C(CC)c1ccc(OCC[N+](C)(C)C)cc1 (stereo unspecified) | 59% (inactive) |
| O=C(C[N+](=O)[O-])c1ccc(Cl)cc1 | 111% (inactive) |
| O=C(CCC(=O)OC1CCCC1)OC1CCCC1 | 104% (inactive) |
| CCOC(=O)c1ccccc1NC(c1ccccc1)c1ccc2cccnc2c1O (stereo unspecified) | 6.16% (active) |
| C/C(=C\c1csc(C)n1)[C@@H]1C[C@@H]2O[C@]2(C)CCC[C@H](C)[C@H](O)[C@@H](C)C(=O)C(C)(C)[C@@H](O)CC(=O)N1 | -85.5% (active) |
| COc1ccc(C2CC(c3cccs3)=NN2c2ccc(S(=O)(=O)NC(=O)Nc3ccc(C)cc3)cc2)cc1 (stereo unspecified) | 103% (inactive) |
| CCSc1nnc(NC(=O)COc2ccc(Cl)cc2C)s1 | 112% (inactive) |
| COc1cc(CNC(=O)CSc2nc3ccccc3c(=O)n2Cc2cc(OC)c(OC)c(OC)c2)cc(OC)c1OC | 108% (inactive) |
| COc1ccc(NC(=S)/N=c2\oc3c(OC)cccc3cc2-c2cc3ccccc3[nH]2)cc1 | 69.8% (inactive) |
| COc1ccc(C2=CC(c3ccc(Oc4ccnc5cc(Cl)ccc45)c(OC)c3)c3c(nc(OC)[nH]c3=O)N2)cc1 (stereo unspecified) | 63.5% (inactive) |
| CCN(C(=O)c1cc2ncccc2[nH]1)[C@H]1CCC[C@@H](NCc2cccc(F)c2)C1 | 105% (inactive) |
| COc1ccc(/C=C/C(=O)/C=C/c2cc3ccc(Cl)cc3[nH]c2=O)cc1 | 86.7% (inactive) |
| CCc1c(C(=O)Nc2ccc3ccccc3c2)[nH]c(C)c1C(C)=O | 101% (inactive) |
| Cc1cnc(NC(=O)C(Cc2ccccc2)NC(=O)c2ccccc2)s1 (stereo unspecified) | 74.3% (inactive) |
| O=C1Nc2ccc(Br)cc2C1=N/C=c1\[nH]c(=O)/c(=C/c2ccc(Cl)cc2)s1 | 101% (inactive) |
| CC/C(=C(\c1ccc(O)cc1)c1ccc(OCCN(C)CCN(C)C(=O)CCC(=O)c2c(C)[nH]c(/C=C3\N=C(c4ccc[nH]4)C=C3OC)c2C)cc1)c1ccccc1 | 58.2% (inactive) |
